Experimental data as given in PubChem BioAssay AID1159580 (chemical genetic matrix, 2015).
Several values for one entry are separate records, joined by “and”; a condition that tells them apart may be missing. Identical values can stand only once. Hit rate of the full screen: of about 5,500 compounds, about 2,000 (36%) were called active. About 18% were inconclusive and are not listed. No stated cut-off is given here; in the data, active means normalized growth mostly below about 0.91 (no sharp cut-off); inconclusive means no clear call, values can overlap the other calls; inactive means mostly above about 0.92. This is one part of the list.

Assay: chemical genetic growth profiling, strain panel (AID 1159580);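 further: tested at 20 µM; growth read once vehicle control cultures reached saturation at 30 °C; 1 = growth at the plate median or of vehicle wells; lower values mean less growth of the strain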
Conditions: S. cerevisiae deletion strains, growth OD

Measured: normalized growth

Cc1cc(O)c(C)c(O)c1C(=O)O
inactive: locus YAL021C, strain ccr4, active compounds read low 0.989 | locus YAL026C, strain drs2, active compounds read low 0.979 | locus YAL030W, strain snc1, active compounds read low 0.999 | locus YBL061C, strain skt5, active compounds read low 0.989 | locus YBR009C, strain hhf1, active compounds read low 0.97 | locus YBR021W, strain FUR4, active compounds read low 0.986 | locus YBR023C, strain chs3, active compounds read low 0.981 | locus YBR171W, strain sec66, active compounds read low 0.99 | locus YBR229C, strain ROT2, active compounds read low 0.993 | locus YBR231C, strain swc5, active compounds read low 0.992 | locus YBR279W, strain paf1, active compounds read low 0.984 | locus YCL011C, strain gbp2, active compounds read low 0.991 | locus YCL016C, strain dcc1, active compounds read low 0.99 | locus YCL029C, strain bik1, active compounds read low 0.976 | locus YCL061C, strain MRC1, active compounds read low 1.01 | locus YCL069W, strain vba3, active compounds read low 0.995 | locus YCR088W, strain abp1, active compounds read low 0.988 | locus YDL005C, strain med2, active compounds read low 0.984 | locus YDL035C, strain GPR1, active compounds read low 1.03 | locus YDL040C, strain nat1, active compounds read low 0.99 | locus YDL074C, strain BRE1, active compounds read low 1.06 | locus YDL101C, strain DUN1, active compounds read low 0.986 | locus YDL134C, strain PPH21, active compounds read low 0.978 | locus YDL185W, strain tfp1, active compounds read low 0.964 | locus YDL192W, strain arf1, active compounds read low 0.997 | locus YDR001C, strain nth1, active compounds read low 0.981 | locus YDR069C, strain doa4, active compounds read low 0.956 | locus YDR101C, strain arx1, active compounds read low 1.04 | locus YDR137W, strain rgp1, active compounds read low 0.899 | locus YDR159W, strain sac3, active compounds read low 0.983 | locus YDR162C, strain NBP2, active compounds read low 1.03 | locus YDR195W, strain ref2 0.977 | locus YDR297W, strain sur2, active compounds read low 0.986 | locus YDR318W, strain mcm21, active compounds read low 0.979 | locus YDR334W, strain swr1, active compounds read low 0.975 | locus YDR335W, strain msn5, active compounds read low 0.985 | locus YDR388W, active compounds read low 1 | locus YDR392W, strain spt3, active compounds read low 0.931 | locus YDR502C, strain sam2, active compounds read low 0.98 | locus YEL003W, strain gim4, active compounds read low 0.978 | locus YEL037C, strain rad23, active compounds read low 0.976 | locus YEL061C, strain CIN8 (second series), active compounds read low 0.979 | locus YEL061C, strain CIN8, active compounds read low 1 | locus YER015W, strain faa2, active compounds read low 0.987 | locus YER016W, strain bim1, active compounds read low 0.991 | locus YER110C, active compounds read low 0.984 | locus YER111C, strain swi4, active compounds read low 0.985 | locus YER155C, strain BEM2 (second series), active compounds read low 0.968 | locus YER155C, strain BEM2, active compounds read low 0.988 | locus YER167W, strain BCK2, active compounds read low 1.01 | locus YFR010W, strain ubp6, active compounds read low 0.975 | locus YGL078C, strain dbp3, active compounds read low 0.95 | locus YGL086W, strain mad1, active compounds read low 0.997 | locus YGL167C, strain pmr1, active compounds read low 0.974 | locus YGL173C, strain kem1, active compounds read low 0.984 | locus YGL227W, strain vid30, active compounds read low 0.995 | locus YGL240W, strain doc1, active compounds read low 0.906 | locus YGL248W, strain PDE1, active compounds read low 0.978 | locus YGL253W, strain hxk2, active compounds read low 0.993 | locus YGR078C, strain PAC10, active compounds read low 0.976 | locus YGR135W, strain pre9, active compounds read low 0.925 | locus YGR252W, strain gcn5, active compounds read low 0.926 | locus YHR013C, strain ard1, active compounds read low 0.954 | locus YHR027C, strain rpn1, active compounds read low 0.997 | locus YHR030C, strain SLT2, active compounds read low 1.04 | locus YHR079C, strain IRE1 (second series), active compounds read low 0.993 | locus YHR079C, strain IRE1, active compounds read low 1.02 | locus YHR094C, strain hxt1, active compounds read low 0.981 | locus YHR129C, strain ARP1, active compounds read low 1.01 | locus YHR142W, strain chs7, active compounds read low 1.02 | locus YHR200W, strain rpn10, active compounds read low 0.96 | locus YIL066C, strain RNR3, active compounds read low 1.01 | locus YIL073C, strain SPO22, active compounds read low 0.806 | locus YIL125W, strain kgd1, active compounds read low 1 | locus YIR030C, strain dcg1, active compounds read low 0.989 | locus YJL092W, strain hpr5, active compounds read low 1 | locus YJL095W, strain BCK1 (second series), active compounds read low 1 | locus YJL095W, strain BCK1, active compounds read low 0.988 and 1.05 | locus YJL115W, strain asf1, active compounds read low 0.983 | locus YJL129C, strain trk1, active compounds read low 0.995 | locus YJL134W, strain LCB3, active compounds read low 1 | locus YJL154C, strain vps35, active compounds read low 0.986 | locus YJL164C, strain tpk1, active compounds read low 1.01 | locus YJL166W, strain qcr8, active compounds read low 0.961 | locus YJL168C, strain set2, active compounds read low 0.982 | locus YJL187C, strain SWE1 (second series), active compounds read low 0.985 | locus YJL187C, strain SWE1, active compounds read low 0.992
